Over roughly 39,000 sequences, “fluorescence intensity (a.u.)” has its median near 4,300; the highest 2% begin near 39,000. The list comes from a sample in which the highest values are over-represented; it also holds similar and randomly drawn sequences.
Molecular target: T1, OsSMF1 (Oryza sativa, UniProt Q6ZLB0 1-436)
T1 sequence: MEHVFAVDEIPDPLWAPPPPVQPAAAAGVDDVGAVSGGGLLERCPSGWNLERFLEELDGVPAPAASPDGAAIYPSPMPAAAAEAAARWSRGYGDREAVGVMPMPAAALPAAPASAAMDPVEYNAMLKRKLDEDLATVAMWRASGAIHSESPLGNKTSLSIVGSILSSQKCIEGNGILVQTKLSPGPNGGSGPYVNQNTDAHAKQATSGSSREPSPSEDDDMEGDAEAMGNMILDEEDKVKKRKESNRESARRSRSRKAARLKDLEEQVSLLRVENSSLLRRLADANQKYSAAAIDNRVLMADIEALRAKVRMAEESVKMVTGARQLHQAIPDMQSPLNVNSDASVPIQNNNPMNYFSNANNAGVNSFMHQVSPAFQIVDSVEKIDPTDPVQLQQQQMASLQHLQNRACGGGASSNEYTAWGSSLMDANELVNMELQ
Experiment: protein-binding microarray (RPBM); PBS, 2% BSA, 51.3 ng/ul salmon testes DNA, 50 uM zinc acetate, 200 nM TF, 25 C, 1 h; high values mean tight binding
Details: protein: recombinant; tags: N-terminal polyhistidine and DsRed monomer fusion (pET32a); chain copies: 2; label: CyDye5-dUTP incorporated in the synthesized complementary strand; 3' TTTTT single-stranded linker to array surface; dsDNA, one strand shown
Outline: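 Polyhistidine-tagged DsRed fusions of transcription factors, joined at the N-terminus, were expressed in E. coli BL21-CodonPlus and isolated on Ni–NTA. They were incubated at 200 nM for 1 h at 25 °C on a custom Agilent array, double-stranded and BSA-blocked, in PBS with 2% BSA, salmon testes DNA and 50 µM zinc acetate. The binding signal is per-feature fluorescence intensity (arbitrary units) read on an Axon 4000B scanner after washing.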

| Sequence | binding signal |
| --- | --- |
| CCAACTTTTCCATCACATCGTTCCAATTTCAACCAAACTTCGGAGTCACCTAGTGCAG | 21900 fluorescence intensity (a.u.) |
| AGCACTACTCCAACGCAGCAACCAACACGTACCTCCACATCGGAGTCACCTAGTGCAG | 6420 fluorescence intensity (a.u.) |
| TAGCAAGAGACCTTGTTGAGCATGTCATCAATGTCAAGTGCGGAGTCACCTAGTGCAG | 4150 fluorescence intensity (a.u.) |
| GAAGATAGTACTAACTATATTTTGTAACGGAGAGATTGTTCGGAGTCACCTAGTGCAG | 4130 fluorescence intensity (a.u.) |
| TCATTTCTAATGTAAATTATCTTTTGCGTAAGTAATTTCTCGGAGTCACCTAGTGCAG | 3230 fluorescence intensity (a.u.) |
| GTATATGCGTCATGTGCGTCTTCCCTGTCACGAGTGCGTGCGGAGTCACCTAGTGCAG | 7200 fluorescence intensity (a.u.) |
| CTAAACAAAGGATGAGGCTATGAGCACCCACCAACCATACCGGAGTCACCTAGTGCAG | 34200 fluorescence intensity (a.u.) |
| CACCCGTGCGTAATCATGACGCCGGGGTGACGTCACCATCCGGAGTCACCTAGTGCAG | 30200 fluorescence intensity (a.u.) |
| CGCCCAGGACGTCATGCCGGAGCTGGCCATGGTCACCGCGCGGAGTCACCTAGTGCAG | 4070 fluorescence intensity (a.u.) |
| TTACGAGACGAATCTTTTAAGACTAATTGCTCCATGATTTCGGAGTCACCTAGTGCAG | 3280 fluorescence intensity (a.u.) |
| AACAATAACAAGATTAAAATAAACTTCACACGTTGTAATGCGGAGTCACCTAGTGCAG | 3160 fluorescence intensity (a.u.) |
| TAGAGAAAGCAAAGCACATACATAGGCTAATTCTCCTTTACGGAGTCACCTAGTGCAG | 39200 fluorescence intensity (a.u.) |
| GGCAACAACGGCCTCCACCGCCATCACTCCGGCACCCTCACGGAGTCACCTAGTGCAG | 52200 fluorescence intensity (a.u.) |
| GCCGTTAGTGCCACGTGGCGCCTTCCCATTCGACCGCCGCCGGAGTCACCTAGTGCAG | 37400 fluorescence intensity (a.u.) |
| ATTCTGTCTCCTTTGCCTGTCGTCACGCTGTCATCACGCTCGGAGTCACCTAGTGCAG | 4480 fluorescence intensity (a.u.) |
| ACTATTTCTCCAGATAGTAGTAGTAACTCTTACGTCATGGCGGAGTCACCTAGTGCAG | 4910 fluorescence intensity (a.u.) |
| ACGATTAATTGTTTAGTAAGCGTGCTGACGTTAAACGAGACGGAGTCACCTAGTGCAG | 3690 fluorescence intensity (a.u.) |
| GAGTTGTGCAGCCAAGTCAGCTGCACATGGGGAACAAGCGCGGAGTCACCTAGTGCAG | 6520 fluorescence intensity (a.u.) |
| GAGCCTTACCGGCTCAGACTTGGCATGACGTGGACGTACACGGAGTCACCTAGTGCAG | 22500 fluorescence intensity (a.u.) |
| TCGCCGCCGCGGCCGCCTCCACCTCATCATCTCCCACCTCCGGAGTCACCTAGTGCAG | 7900 fluorescence intensity (a.u.) |
| GCAGTCTTGTAGTCTCGTGCACCAATCGTCGCGCCGCGGCCGGAGTCACCTAGTGCAG | 22300 fluorescence intensity (a.u.) |
| CATATAACAAGTGACTGGCACACAAACCCACAATGAAGTGCGGAGTCACCTAGTGCAG | 43500 fluorescence intensity (a.u.) |

| Sequence | binding signal |
| --- | --- |
| TACCACTATCGGAAGTTTTGGTTGTGACGTCCACAATTCCCGGAGTCACCTAGTGCAG | 3760 fluorescence intensity (a.u.) |
| TGCACGCACAGCCATCCACAAGCCATGAGCCGGCGCGAGACGGAGTCACCTAGTGCAG | 3640 fluorescence intensity (a.u.) |
| AGCCTTGTCATGTAAACCTATCCTTTTGAGACACGTGCGTCGGAGTCACCTAGTGCAG | 5780 fluorescence intensity (a.u.) |
| TGGATTACTCATAATGATTATGTCATATAGGTGATGTTGCCGGAGTCACCTAGTGCAG | 3440 fluorescence intensity (a.u.) |
| AAGCTAGTCACACATCACCATCACACACACCAAGCCACACCGGAGTCACCTAGTGCAG | 4460 fluorescence intensity (a.u.) |
| ATCGAATGATCTAACGGCTCACACACTCCCACGCACTTTGCGGAGTCACCTAGTGCAG | 3290 fluorescence intensity (a.u.) |
| AAATCACACCCACGCTCGTGCCCATTGGGTCGGGTATCCGCGGAGTCACCTAGTGCAG | 3550 fluorescence intensity (a.u.) |
| CCTTTTATCCGCTCTACGGACGCAGTCCACGTCAGCCGACCGGAGTCACCTAGTGCAG | 39200 fluorescence intensity (a.u.) |
| CCCTAGTCTCCTCCCTTGTACATAGGCAAATCCATACGCACGGAGTCACCTAGTGCAG | 3640 fluorescence intensity (a.u.) |
| AAATAGAAAGCCCAAACGGATATTTCTTCCTGAGAGCCACCGGAGTCACCTAGTGCAG | 35600 fluorescence intensity (a.u.) |
| AATGTGACCACGTCATCCCCTTCTTTCCCTTTCCCCTCTTCGGAGTCACCTAGTGCAG | 33300 fluorescence intensity (a.u.) |
| GTCTAGCTAGTGCAATTAGAGTAACCTATATATCACACAACGGAGTCACCTAGTGCAG | 52200 fluorescence intensity (a.u.) |
| CGGCTCCGCCGCACTTGCTCGGCCGTCCACGCCGGCACGGCGGAGTCACCTAGTGCAG | 3640 fluorescence intensity (a.u.) |
| CAATATGACATTGTATATGTGAATTGAGTGTAACTTGGTTCGGAGTCACCTAGTGCAG | 3290 fluorescence intensity (a.u.) |
| GGTGTGAGTGTGATGTTGCTCGTGTAATGATGCGTGTGCGCGGAGTCACCTAGTGCAG | 5000 fluorescence intensity (a.u.) |
| TCCTCCCACGCTTCTTCTTCTTCTTCTTCTTCCCTTTCCCCGGAGTCACCTAGTGCAG | 9800 fluorescence intensity (a.u.) |
| GTTTTGTGATTTGGTACATGTGGTAGCATTCACCAAATGTCGGAGTCACCTAGTGCAG | 39600 fluorescence intensity (a.u.) |
| CAACCAATCAATCACATACGTGGACAACTGCAGAAAATGCCGGAGTCACCTAGTGCAG | 5610 fluorescence intensity (a.u.) |
| CCAGGTCACATTCACATCTCTCTTTACCAAAGCTAAGCCACGGAGTCACCTAGTGCAG | 48100 fluorescence intensity (a.u.) |
| AATATGAACTGATAGGATTTGTTTTCACACCATACCAAACCGGAGTCACCTAGTGCAG | 59700 fluorescence intensity (a.u.) |
| CACGGGGTGGTCGCGGGTCACAGTGACGGACGGTGCACGGCGGAGTCACCTAGTGCAG | 20200 fluorescence intensity (a.u.) |
| GCTGAGCAGGAGAGGGGCGCCGATCTCCATCCGGCGAGCACGGAGTCACCTAGTGCAG | 5450 fluorescence intensity (a.u.) |

Source: article PMC7819943, “Rice protein-binding microarrays: a tool to detect cis-acting elements near promoter regions in rice”
